Sampled rows, rich in hits. Any-hit rate of the full collection: about 3.4%.
Mcl-1 Bim block: disrupts Bim peptide binding to human Mcl-1; Q07820; Bead-based flow cytometry, Bim peptide-Mcl-1 binding; inhibition, % at 10 µM; 0.1% of 190,000 active; in the data active = inhibition above about 40%
Target sequence (Q07820 whole entry, looked up): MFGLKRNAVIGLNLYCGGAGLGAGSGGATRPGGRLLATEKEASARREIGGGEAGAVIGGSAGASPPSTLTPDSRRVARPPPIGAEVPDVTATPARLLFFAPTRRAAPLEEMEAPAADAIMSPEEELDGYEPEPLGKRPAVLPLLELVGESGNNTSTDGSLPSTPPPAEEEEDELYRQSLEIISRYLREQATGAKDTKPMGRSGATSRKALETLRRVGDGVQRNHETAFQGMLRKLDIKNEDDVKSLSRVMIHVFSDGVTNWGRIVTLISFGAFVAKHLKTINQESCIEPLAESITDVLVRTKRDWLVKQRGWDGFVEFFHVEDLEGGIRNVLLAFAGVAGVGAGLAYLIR
14-3-3 Bad PPI: disrupts binding of bovine 14-3-3 zeta to phospho-Bad peptide; TR-FRET 14-3-3zeta/Dy647-pBad peptide displacement, 1 h; AID 781; P63103; 0.71% of 220,000 active; inhibition, % at 21.7 µM;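 active = inhibition above about 70%, limit read from the data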
Target sequence (P63103 whole entry, looked up): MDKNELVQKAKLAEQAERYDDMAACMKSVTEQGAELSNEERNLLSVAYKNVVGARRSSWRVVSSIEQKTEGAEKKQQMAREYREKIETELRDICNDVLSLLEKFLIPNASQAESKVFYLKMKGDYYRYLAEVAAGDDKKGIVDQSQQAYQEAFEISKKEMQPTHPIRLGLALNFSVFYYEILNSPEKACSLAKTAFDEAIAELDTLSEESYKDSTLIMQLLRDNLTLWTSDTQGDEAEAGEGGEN
Mcl1 Bid PPI: disrupts binding of human Mcl-1 to Bid peptide | Q07820 | TR-FRET Mcl-1/Bid-Dy647 peptide binding, 1536-well | inhibition, % at 21.7 µM | 0.97% of 220,000 active;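 active = compounds that cut the binding signal by more than half at the single screening dose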;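 note: His-tagged Mcl-1 with europium anti-His antibody binding Bid BH3 peptide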
p47phox inh: blocks human p47phox regulatory protein of NADPH oxidases; P14598; p47phox/p22phox peptide binding, fluorescence polarization, 2 h; inhibition, % at 24.7 µM; 0.53% of 220,000 active;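 active = inhibition above about 30%, limit read from the data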
m-calpain inh: inhibitors of pig calpain II; purified calpain II, fluorogenic peptide substrate, 30 min; inhibition, % at 16 µM; AID 1236; 0.37% of 220,000 active;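 active = inhibition above about 50%, limit read from the data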
Mcl1-Noxa inh: disrupts binding of human Mcl-1 to Noxa peptide | Q07820 | TR-FRET Mcl-1/Noxa peptide binding, 2 h | inhibition, % at 21.7 µM | 1.5% of 220,000 active | AID 1022;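 active = compounds that cut the protein-peptide binding signal by more than 50% relative to plate controls in a single-dose test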;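 note: His-tagged Mcl-1 with rhodamine Noxa BH3 peptide and terbium anti-His antibody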
Each line names hits and unclear results; the compound was inactive in the other large screens; [ ] = dose if it differs, or a comment.

Cc1cc2ncc(C(=O)Nc3ccsc3C(=O)O)c(C)n2n1	none
Clc1cc(Br)ccc1OCCn1ccnc1	14-3-3 Bad PPI 78
N#CC(C#N)=C1c2cc(S(N)(=O)=O)ccc2-c2ccc(S(N)(=O)=O)cc21	14-3-3 Bad PPI 81
CN(C(=O)CN(c1ccccc1)S(=O)(=O)c1ccc(F)cc1)C1CCS(=O)(=O)C1 (stereo unspecified)	none (no result: Mcl-1 Bim block)
O=C(CCCN1C(=O)c2ccccc2C1=O)Nc1ccccc1	Mcl1 Bid PPI 78 (no result: Mcl-1 Bim block)
O=C(O)c1cccc(Cn2c(Cl)c(/C=N/NC(=O)c3ccccc3)sc2=O)c1	none
C#CCOCCOCCOCCNc1nc(N2CCN(C(=O)[C@H](CCCCN)n3cc([C@@H](N)C(C)CC)nn3)CC2)nc(N2CCN(C(=O)[C@H](Cc3cc4ccccc4[nH]3)n3cc([C@@H](N)CC(C)C)nn3)CC2)n1 (stereo partly specified)	none (no result: p47phox inh)
Cc1cc(C(=O)O)ccc1-n1c(C)cc(C=C2C(=O)c3ccccc3C2=O)c1C	none
CCOC(=O)C(Cc1ccc(O)cc1)NC(=O)CNC(=O)C1CCCN1C(=O)OC(C)(C)C (stereo unspecified)	none
COc1ccc(CCNC(=O)COC(=O)Cc2cccc3ccccc23)cc1	Mcl1-Noxa inh 83.1
COc1ccccc1OCc1nc2ccccc2[nH]1	none
Cc1ccc(S(=O)(=O)N2c3ccccc3-c3c(ssc3=S)C2(C)C)cc1	none
CCCCNC(=O)CSc1nc2ccsc2c(=O)n1CCCC(=O)NCCc1ccc(S(N)(=O)=O)cc1	p47phox inh 31
O=C1CC2C(=O)NCCN2C(=NC(=O)c2ccc(Cl)cc2)N1 (stereo unspecified)	m-calpain inh 92.0
NC(=O)COC(=O)c1ccccc1SCC(=O)NC1CCCCCC1	none
CC(/C=N/NC(=O)c1ccco1)=C\c1ccccc1	none
O=C(O)CN1C(=O)/C(=C/c2ccc(SCc3ccccc3)o2)SC1=S	none
Cc1cccc(NC(=O)CSc2nnc(-c3ccco3)c(-c3ccco3)n2)c1C	Mcl1-Noxa inh 94.7
O=[N+]([O-])c1ccc(/C=C2\CCC(C3=CCCC3)=C2N2CCOCC2)cc1	none
O=C(CN1CCCCC1)Nc1ccc(N2CCCCCC2)cc1	Mcl1-Noxa inh 67
COc1ccc(NC(=O)c2ccc(=O)oc2)cc1	m-calpain inh 52.0
O=C1CN(C(=O)COC(=O)CNS(=O)(=O)/C=C/c2ccccc2)c2ccccc2N1	Mcl1 Bid PPI 58
Cc1c(NC(=O)C(C)Sc2ncnc3ccccc23)c(=O)n(-c2ccccc2)n1C (stereo unspecified)	none
O=C(Cc1ccc(Cl)cc1)NNC(=O)Nc1cccc2ccccc12	p47phox inh 60
COc1cc(NC(=O)c2ccc3c(=O)n(Cc4ccco4)c(=S)[nH]c3c2)cc(OC)c1OC	Mcl1 Bid PPI 52
NC(N)=N/N=C/c1ccc(Cl)cc1Cl	Mcl1 Bid PPI 51 (no result: Mcl-1 Bim block)
CCn1c(-c2cc3c(C(F)(F)F)nn(C)c3s2)n[nH]c1=S	Mcl1-Noxa inh 72
COc1ccc(CN2C(=O)Cc3c2nc(N)c2c(N)nc(N4CCCCC4)c(C#N)c32)cc1	Mcl1-Noxa inh 58.0
Cc1ccc(S(=O)(=O)n2cnc3cc([N+](=O)[O-])ccc32)cc1C	14-3-3 Bad PPI 70.6
CCOc1cc(N2CCOCC2)c(OCC)cc1NC(=O)COc1ccc2ccc(=O)oc2c1	none
O=C(Cn1cc2c(n1)CCCCC2)NCc1ccccc1	none
COc1cc(/C=C2/C(=N)N3C=CSC3=NC2=O)ccc1OCCOc1ccc(NC(C)=O)cc1	none
O=c1c2c([N+](=O)[O-])cc([N+](=O)[O-])cc2sn1-c1ccc(Br)cc1	p47phox inh 74, Mcl1-Noxa inh 91
O=[N+]([O-])c1cccc(-c2nnc(-c3ccc4c(c3)OCO4)o2)c1	Mcl1 Bid PPI 60, Mcl1-Noxa inh 62
C#CCOCCOCCOCCNc1nc(N2CCN(C(=O)[C@H](CCCCN)n3cc([C@@H](N)CO)nn3)CC2)nc(N2CCN(C(=O)[C@H](Cc3cc4ccccc4[nH]3)n3cc([C@@H](N)CC(C)C)nn3)CC2)n1	Mcl1 Bid PPI 53.5 (no result: p47phox inh)
NS(=O)(=O)c1ccc(-c2ccc(/C=C3\C(=O)Nc4cc(Cl)ccc43)o2)cc1	14-3-3 Bad PPI 75.3, Mcl1-Noxa inh 63.3
CCCn1c(=O)[nH]c(=O)c2c1nc(-c1ccc(OC)c(Br)c1)n2CCOC	none
CCOC(=O)c1cc(C)nn1-c1nc(Cl)cc(OC)n1	none
O=C(/C=C/c1ccco1)Nc1ccc2nn(-c3ccccc3)nc2c1	Mcl1-Noxa inh 78
Cn1c(=O)c(=O)n(C)c2cc(S(=O)(=O)NCCOc3ccccc3Cl)ccc21	none
CN1C(=O)C(N=Nc2ccccc2C(=O)O)N(C)C1=S (stereo unspecified)	Mcl1 Bid PPI 53
CC(=O)NS(=O)(=O)c1ccc2sc(C)nc2c1	none (no result: Mcl-1 Bim block)
COc1cc(/C=N\NC(=O)c2sc(N)nc2C)cc(OC)c1OC	none
C=CCN=C1SC(C)(C)C(=O)N1S(=O)(=O)c1ccc(C)cc1	14-3-3 Bad PPI 95
Cc1ccc(-n2c(SCC(=O)NCc3ccco3)nc3sc4c(c3c2=O)CC(C)(C)SC4)cc1	Mcl1 Bid PPI 88.7
Oc1c(Cl)cc(Cl)cc1CNn1cnnc1	none
COCCCNC(=O)c1ccc2c3c(onc13)-c1ccccc1C2=O	Mcl1-Noxa inh 55 (no result: Mcl-1 Bim block)
CCNc1ccc(C2(O)C(=O)c3ccccc3C2=O)cc1	none
O=C1NC2(CCCCC2)C(=O)N1Cc1cccc(C(F)(F)F)c1	none
CCOc1c(Cl)cc(CNc2ccc(S(N)(=O)=O)cc2)cc1OC	none
C=CCON/C(CCC)=C1\C(=O)C(C(=O)OC)C(C)(C)CC1=NC (stereo unspecified)	none
CCN1CCN(CCCOc2ccccc2-c2ccccc2)CC1	14-3-3 Bad PPI 70.5
COc1ccc(Cl)cc1NC(=O)CN(C1CCCCC1)S(C)(=O)=O	Mcl1-Noxa inh 68.4
Cc1ccccc1C(=O)N/N=C1/SCC(=O)N1Cc1ccccc1	none
CCOC(=O)c1nnsc1N	none (no result: Mcl-1 Bim block)
Cc1ccc(-n2nc3ccc(NC(=O)c4ccco4)cc3n2)cc1	Mcl1 Bid PPI 66
C=C(C)c1cccc(C(C)(C)NC(=O)N2CCCC(C)C2)c1 (stereo unspecified)	none
COc1ccc(CCNCC(=O)Nc2ccccc2C(F)(F)F)cc1	none
COc1ccc2nc(NC(=O)c3sc4nc(C)cc(C)c4c3N)sc2c1	Mcl1-Noxa inh 52.8 (no result: Mcl-1 Bim block)
CCOC(=O)c1c(C)c(C(=O)N2CCN(c3ccc(F)cc3)CC2)c(C)n1C	none
CN(Cc1ccccc1)C(=O)c1nn2cccnc2c1Cl	none
Cc1cc(C(F)(F)F)nn1CCCNC(=O)c1cnccn1	none
Nc1nc(SCc2ccccc2Cl)ns1	none
CC(=O)N1C(=O)C2(C(C#N)=C(N)Oc3n[nH]c(-c4ccccn4)c32)c2ccccc21 (stereo unspecified)	p47phox inh 151
CN(/C=C/C(=C\C=[N+](C)c1ccccc1)OCCCS(=O)(=O)[O-])c1ccccc1	none
O=C(CCN1C(=O)c2ccccc2C1=O)Nc1ccc(-c2nc3ccccc3o2)cc1	none
C/C(=N\NC(=O)c1ccc(OC2OCCOC2Oc2ccc(C(=O)N/N=C(\C)c3ccncc3)cc2)cc1)c1ccncc1 (stereo unspecified)	none (no result: Mcl-1 Bim block)
COc1ccc(CCn2c(=S)[nH]c3cc(C(=O)NCc4ccco4)ccc3c2=O)cc1OC	14-3-3 Bad PPI 77, Mcl1 Bid PPI 52
O=C(Oc1cccc2c(=O)[nH]ccc12)c1ccccc1	14-3-3 Bad PPI 78
CC1CCC2(CC1)NC(CO)(CO)CO2 (stereo unspecified)	none
COc1ccc(-c2cc(C(F)(F)F)n3nc(N)nc3n2)cc1	none
CC(=O)c1c(C)[nH]c(C(=O)OCc2nnc(-c3ccccc3)o2)c1C	Mcl1 Bid PPI 51.3
